Measurements reported in the supplement of paper PMC12350171.
Counter-ions that a name gives are not always drawn. Unmarked numbers belong to inactive results.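 Rule for the calls: active = AUC significantly below DMSO controls by Student t-fit with adjusted P under 0.01; inactive = not significantly reduced.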

What follows are compounds tested on Vibrio cholerae (assay: growth AUC normalised to DMSO control (fraction of control); higher = less growth inhibition, active = hit call of the paper). Conditions: 20 µM.
Summary of the method: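 Pathogens were passaged twice under anaerobic conditions, then inoculated into pre-reduced mGAM plates at a starting OD578 of 0.01, with compound at 20 μM and 1% DMSO, and sealed with breathable membranes. For Haemophilus parainfluenzae, the medium was supplemented with hemin and NAD. OD578 was read every hour for 24 h in three biological replicates. Growth-curve AUC was calculated by the trapezoidal rule up to the exponential-to-stationary transition and normalised to DMSO controls on the same plate.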

SMILES | growth AUC normalised to DMSO control
O=C(NCC(O)CO)c1c(I)c(C(=O)NCC(O)CO)c(I)c(N(CCO)C(=O)CO)c1I (stereo not given) [Ioversol] | 1.07
CC(=O)CCCCn1c(=O)c2c(ncn2C)n(C)c1=O [Pentoxifylline] | 0.967
COC(=O)Nc1nc2cc(C(=O)c3ccc(F)cc3)ccc2[nH]1 [Flubendazol] | 0.993
CC(=O)N(CC(O)CO)c1c(I)c(C(=O)NCC(O)CO)c(I)c(C(=O)NCC(O)CO)c1I (stereo not given) [Iohexol] | 0.995
O=C(Nc1cccc2c(=O)cc(-c3nnn[nH]3)oc12)c1ccc(OCCCCc2ccccc2)cc1 [Pranlukast] | 1
Cc1cccc(C)c1NC(=O)C1CCCCN1C (stereo not given) [Mepivacaine hydrochloride] | 1.07
CCn1cc(C(=O)O)c(=O)c2cnc(N3CCCC3)nc21 [Piromidic acid] | 0.0557 (active)
C[C@H](CCC(=O)O)[C@H]1CC[C@H]2[C@@H]3CC[C@@H]4C[C@H](O)CC[C@]4(C)[C@H]3CC[C@]12C [Lithocholic acid] | 1.04
CS(=O)(=O)c1ccc([C@@H](O)[C@@H](CO)NC(=O)C(Cl)Cl)cc1 [Thiamphenicol] | 0.037 (active)
COC(=O)C1=C(C)NC(C)=C(C(=O)OC(C)C)C1c1cccc2nonc12 (stereo not given) [Isradipine] | 1.02
NS(=O)(=O)c1cc2c(cc1C(F)(F)F)NCNS2(=O)=O [Hydroflumethiazide] | 0.998
CN(C)CCN(Cc1cccs1)c1ccccn1 [Methapyrilene hydrochloride] | 0.995
C[C@]12CC[C@@H]3c4ccc(OS(=O)(=O)O)cc4CC[C@H]3[C@@H]1CCC2=O [Estropipate piperazine salt] | 0.991
CN(CCCCCCCCCCN(C)C(=O)Oc1cccc([N+](C)(C)C)c1)C(=O)Oc1cccc([N+](C)(C)C)c1 [Demecarium bromide] | 0.984
O=C(OCC(O)CO)c1ccccc1Nc1ccnc2cc(Cl)ccc12 (stereo not given) [Glafenine hydrochloride] | 0.88
NC(=O)c1cnccn1 [Pyrazinamide] | 0.993
COCCOC(=O)C1=C(C)NC(C)=C(C(=O)OC(C)C)C1c1cccc([N+](=O)[O-])c1 (stereo not given) [Nimodipine] | 0.956
Cn1c(=O)c2c(ncn2CCO)n(C)c1=O [Etofylline] | 1.01
CCN(CCCc1ccccc1)CCCc1ccccc1 [Alverine citrate salt] | 0.841 (active)
N=C(N)NC(=O)c1nc(Cl)c(N)nc1N [Amiloride hydrochloride dihydrate] | 1.04

SMILES | growth AUC normalised to DMSO control
CC(=C(CCO)SSCC1CCCO1)N(C=O)Cc1cnc(C)nc1N (stereo in doubt) [Fursultiamine hydrochloride] | 1
CC(=O)N[C@@H](CC(C)C)C(=O)O [N-Acetyl-L-leucine] | 1.03
OCCN1CCN(CCCN2c3ccccc3C=Cc3ccccc32)CC1 [Opipramol dihydrochloride] | 0.961
CC1(C)[C@@H](OC(=O)CCC(=O)O)CC[C@]2(C)[C@H]3C(=O)C=C4[C@@H]5C[C@@](C)(C(=O)O)CC[C@]5(C)CC[C@@]4(C)[C@]3(C)CC[C@@H]12 [Carbenoxolone disodium salt] | 0.971
CC(=O)O[C@]1(C(C)=O)CC[C@H]2[C@@H]3C=C(C)C4=CC(=O)CC[C@@H]4[C@H]3CC[C@@]21C [Nomegestrol acetate] | 1.06
Cc1ccccc1N1C(=O)c2cc(S(N)(=O)=O)c(Cl)cc2NC1C (stereo not given) [Metolazone] | 0.996
CCCOc1ccc(C(=O)OCCN(CC)CC)cc1N [Proparacaine hydrochloride] | 1.08
CN(N=O)C(=O)N[C@H]1C(O)O[C@H](CO)[C@@H](O)[C@@H]1O (mixture of isomers) [Streptozotocin] | 0.141 (active)
CC(C[N+](C)(C)C)OC(N)=O (stereo not given) [Bethanechol chloride] | 1.02
CN(C)CCOC(c1ccccc1)c1ccccc1.Cn1c(=O)c2[nH]c(Cl)nc2n(C)c1=O [Dimenhydrinate] | 0.933
CC(=O)OCC(=O)[C@@]12N=C(C)O[C@@H]1C[C@H]1[C@@H]3CCC4=CC(=O)C=C[C@]4(C)[C@H]3[C@@H](O)C[C@@]12C [Deflazacort] | 1
C[C@H](CCC(=O)O)[C@H]1CC[C@H]2[C@@H]3[C@@H](O)C[C@@H]4C[C@H](O)CC[C@]4(C)[C@H]3CC[C@]12C [Urosiol] | 1.04
CCc1c2c(nc3ccc(OC(=O)N4CCC(N5CCCCC5)CC4)cc13)-c1cc3c(c(=O)n1C2)COC(=O)[C@]3(O)CC [Irinotecan hydrochloride trihydrate] | 1.01
Cc1ccc(S(=O)(=O)NC(=O)NN2CC3CCCC3C2)cc1 (stereo not given) [Gliclazide] | 1.02
CC(C(=O)O)c1ccc2c(c1)Cc1cccnc1O2 (stereo not given) [Pranoprofen] | 0.993
CC(=O)OCC(=O)[C@@]1(OC(C)=O)[C@@H](C)C[C@H]2[C@@H]3C[C@H](F)C4=CC(=O)C=C[C@]4(C)[C@@]3(F)[C@@H](O)C[C@@]21C [Diflorasone Diacetate] | 1.01
COc1ccc2c3c1O[C@H]1C[C@@H](O)C=C[C@@]31CCN(C)C2 [Galanthamine hydrobromide] | 0.986
CCN1CCCC1CNC(=O)c1cc(S(N)(=O)=O)ccc1OC (stereo not given) [Sulpiride] | 1.01
NS(=O)(=O)c1cc2c(cc1Cl)NC(CC1CCCC1)NS2(=O)=O (stereo not given) [Cyclopenthiazide] | 0.98
CN1CCN(C(c2ccccc2)c2ccc(Cl)cc2)CC1 (stereo not given) [Chlorcyclizine hydrochloride] | 0.927
